B2AR arrestin: qHTS assay of beta-arrestin-biased ligands of beta2-adrenergic receptor | Beta-2 adrenergic receptor (Homo sapiens), P07550 | beta-arrestin recruitment to beta2AR, cell-based reporter | Potency, µM (top dose mostly 46.1 µM), for inactives: at the highest dose activation, hits mostly activators | 330,000 compounds, 0.02% hits | AID 492947, 2010;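 also: potency is read from the fitted curve at half-maximal effect; 0% = DMSO controls and full agonism = EC100 isoproterenol or metaproterenol; nearly all actives have a fitted effect of over 65% in size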
ELG1 repair inh: qHTS screen for small molecules that inhibit ELG1-dependent DNA repair in human embryonic kidney (HEK293T) cells expressing luciferase-tagged ELG1; AID 504467, 2011; HEK293T ELG1-luciferase reporter, luminescence, 16 h; DNA damage induced by 5-fluorouridine; 330,000 compounds, 2.3% hits; Potency, µM (doses to about 46.1 µM), inactives show at the top dose activity change, negative = inhibition, usual class: inhibitors; also: potency is read from the fitted curve at half-maximal effect; nearly all actives have a fitted effect of over 55% in size
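In this reporter screen, reduction of luminescence relative to DMSO vehicle indicated activity. Compounds and 5-fluorouridine were added together to 2,000 cells per well, incubated for 16 hr at 37 °C, then developed with ONE-Glo.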
TSHR antagonist: Antagonists of the Thyroid Stimulating Hormone Receptor: HTS campaign; Thyrotropin receptor (Homo sapiens), P16473; TSHR-expressing cells, TSH-stimulated cAMP HTRF, 2 h; stronger effect = lower value; 330,000 compounds, 0.2% hits; activity change, negative = inhibition, % at 11.5 µM;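 active = activity change below a set negative limit, meaning inhibition stronger than a set level, cut at about -70% in these data; inconclusive = activity change between two set negative limits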
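Inhibition of cAMP made by TSHR-expressing cells under TSH stimulation (4nM final, EC80; 2 h, 37 deg C) is quantified with a one-step lysis HTRF kit, anti-cAMP cryptate versus cAMP-d2.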
Gal4-VP16 FLuc: VP16 counterscreen qHTS for inhibitors of ROR gamma transcriptional activity. Drosophila S2 Gal4-VP16 UAS-luciferase, luminescence, 20 h. Potency, µM (titrated, usually from 53.6 µM), for the others: at the top dose activity, negative = inhibition, most hits filed as inhibitors. 310,000 compounds, 3.5% hits;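 also: Gal4-VP16 expression switched on by copper sulfate through the metallothionein promoter; potency is read from the fitted curve at half-maximal effect; nearly all actives have a fitted effect of over 50% in size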
RORgamma inh: qHTS for inhibitors of ROR gamma transcriptional activity. AID 2551, 2010. Drosophila S2 Gal4-RORgamma UAS-luciferase reporter, 20 h. Potency, µM (doses to about 53.6 µM), for inactives: at the highest dose activity change, negative = inhibition, actives largely listed as inhibitors. 310,000 compounds, 5.4% hits. Nuclear receptor ROR-gamma (Mus musculus), P51450; also: potency is read from the fitted curve at half-maximal effect; nearly all actives have a fitted effect of over 60% in size
Target sequence (P51450 whole entry, looked up, the tested form may be a part): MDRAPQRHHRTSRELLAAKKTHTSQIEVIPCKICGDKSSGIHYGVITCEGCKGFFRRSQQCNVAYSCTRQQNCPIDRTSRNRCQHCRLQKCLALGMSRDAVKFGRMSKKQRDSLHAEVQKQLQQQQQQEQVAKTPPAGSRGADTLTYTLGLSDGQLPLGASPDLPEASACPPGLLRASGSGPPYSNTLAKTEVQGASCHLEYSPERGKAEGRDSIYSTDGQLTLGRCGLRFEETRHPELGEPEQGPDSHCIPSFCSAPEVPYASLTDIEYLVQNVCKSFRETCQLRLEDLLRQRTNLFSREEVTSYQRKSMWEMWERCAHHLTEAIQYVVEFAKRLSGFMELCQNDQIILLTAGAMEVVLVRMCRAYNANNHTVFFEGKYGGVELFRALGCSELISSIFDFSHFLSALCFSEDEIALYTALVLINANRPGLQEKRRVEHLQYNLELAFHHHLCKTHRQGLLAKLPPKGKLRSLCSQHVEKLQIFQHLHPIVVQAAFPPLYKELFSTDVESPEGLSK
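Luciferase reporter read in Schneider cells carrying Gal4-RORγ (mouse) and UAS-Photinus luciferase; cells given compound 1 h before 700 uM copper sulfate induction, then incubated 20 h at ambient temperature.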
Starred values were filed as active, the others as inactive; ? = inconclusive; nt = not tested or not shown; [ ] = dose if it differs, or a comment. Only some compounds are listed: those with a hit (about 7.5% of all), similar ones and a draw of the others. Unless noted, calls follow the shape of the dose curve; as a rule, active = well fitted curve in the direction sought with a large enough effect; inconclusive = small, poorly fitted or top-dose-only effect, or another doubt; inactive = no such curve, though single readings can be large; an effect the other way counts as inactive or inconclusive. Unless noted, % is scaled to controls: 0 for no effect and ±100 for the full control effect.

SMILES | B2AR arrestin | ELG1 repair inh | TSHR antagonist | Gal4-VP16 FLuc | RORgamma inh
CCOc1cc(/C=N/NC(N)=S)cc(Br)c1OCc1ccccc1C | ? | -3% | -12 | 2.5µM* | 0.79µM*
COCCCNC(=S)N/N=C/c1ccc2c(c1)OCO2 | 0% | ? | 22 | ? | 5.6µM*
CC[N+](CC)(CCNC(=O)C(=O)NCC[N+](CC)(CC)Cc1ccccc1Cl)Cc1ccccc1Cl | nt | nt | nt | -4% | 17%[10 µM]
CC(=O)Nc1ccc(/C=C2/Sc3ccccc3C2=O)cc1 | 0% | ? | 9 | 19% | 15%
CCCCC(NC(=O)CCc1c(C)c2cc3c4c(oc3c(C)c2oc1=O)CCCC4)C(=O)O (stereo not given) | -1% | 17% | 5 | -25% | ?
CC(=O)Nc1ccc(/C=N/NC(=S)NC(C)C)cc1 | 0% | 15% | 7 | -17% | 16µM*
COc1ccc(Cc2nnc(NC(=O)C3CC(=O)N(c4ccccc4)C3)s2)cc1OC (stereo not given) | 0% | 2% | -8 | -1% | 22%
Cc1occc1C(=O)N/N=C/c1c[nH]c2ccccc12 | -1% | ? | -16 | -24% | ?
Cc1cc(C)c(OCC(=O)Nc2nc3ccccc3[nH]2)c(C)c1 | 0% | 10% | -4 | -27% | 11µM*
C=C[C@H](N)CCC(=O)O | nt | nt | nt | 5% | 5%
CO/N=C(/C(=O)NC1C(=O)N2C(C(=O)O)=C(COC(N)=O)CSC12)c1ccco1 (stereo not given) | nt | nt | nt | -2% | 8%
CC(C)(C)c1ccc(OCCC(=O)OCC(=O)N2c3ccccc3NC(=O)C2(C)C)cc1 | 0% | 9% | -5 | nt | nt
COc1ccc(Cc2nc3ccccc3n2CC(=O)N/N=C/c2ccc(C)cc2O)cc1OC | 4% | -8% | 5 | 6.3µM* | 3.5µM*
CSc1nc(SCC(=O)O)c2c3c(sc2n1)COC(C)(C)C3 | 0% | ? | -1 | 0% | 19%
COc1cnc(-c2ccccn2)nc1Oc1ccccc1 | ? | -23% | -2 | ? | 11µM*
COc1ccc(CCNC(=O)c2sc3nc4n(c(=O)c3c2C)CCC4)cc1 | 0% | ? | -4 | nt | nt
COC(=O)C1=C(C)NC(=S)NC1c1ccc(OCC(=O)N2CCCCC2)c(OC)c1 (stereo not given) | 0% | 13% | -6 | 9% | 5%
CCOC(=O)c1c(C)[nH]c(C(=O)OCC(=O)Nc2cc(Cl)ccc2OC)c1C | 0% | -5% | 44 | -8% | 41%
COc1ccc(C/C(C)=N/NC(=O)c2ccc(Cl)cc2)cc1 | 0% | 3% | 6 | ? | 11µM*
CCCC[C@H](NC(=O)[C@@H]1CCCN1C(=O)[C@H]1CCCN1C(=O)[C@H](Cc1ccccc1)NC(=O)[C@@H](Cc1c[nH]c2ccccc12)NC(=O)[C@H](C)NC(=O)[C@H](CCCN=C(N)N)NC(=O)OC(C)(C)C)C(N)=O | nt | nt | nt | -2% | 12%
O=C(c1ccc(Br)cc1)C(CN1CCOCC1)c1ccccc1 (stereo not given) | 0% | ? | 0 | 20µM* | 16µM*
COc1ccccc1C1C([N+](=O)[O-])=CC([N+](=O)[O-])=CN1C (stereo not given) | 0% | ? | 10 | 11µM* | ?
Cc1cc(SCC(=O)N2CCC(c3noc4ccc(F)cc34)CC2)nc2ccccc12 | 0% | 21µM* | 1 | 1% | 10%
Cc1ccc(S(=O)(=O)Nc2ccc(S(=O)(=O)Nc3nccs3)cc2)c([N+](=O)[O-])c1 | 0% | 10% | 1 | ? | ?
CN(C)CCCn1c(=S)[nH]c2sc3c(c2c1=O)CCCC3 | 0% | 10% | -1 | ? | 14µM*
SMILES | B2AR arrestin | ELG1 repair inh | TSHR antagonist | Gal4-VP16 FLuc | RORgamma inh
S=c1[nH]nc(-c2cc(-c3ccccc3)n[nH]2)n1/N=C/c1ccc(Cl)c(Cl)c1 | 0% | 19% | -3 | 7.9µM* | 10µM*
CCOC(=O)C(C(=O)Nc1nc2ccccc2s1)C1CCCCC1 (stereo not given) | 0% | -5% | -16 | -1% | 5µM*
O=C(CSCCO)Nc1ccc(C2CCCCC2)cc1 | -1% | ? | -13 | 5.6µM* | 0%
CC(C)CCNC(=O)CN(Cc1ccc(F)cc1)C(=O)CCC(=O)Nc1ccccn1 | 0% | -10% | 16 | -5% | 13%
CCN(CC)S(=O)(=O)c1ccc(C(=O)NC(=S)N(CCC#N)Cc2cccnc2)cc1 | 0% | -6% | -3 | 11µM* | 3.5µM*
CN1CCN(NC(=O)c2cccc(C(F)(F)F)c2)CC1 | 0% | 14% | 7 | 3% | -11%
S=c1[nH]nc(-c2cc(-c3ccccc3)n[nH]2)n1/N=C/c1ccc(Cl)cc1 | -1% | 0% | -4 | ? | ?
O=C(O)c1ccc(Cl)cc1Nc1nc2cc(Cl)ccc2o1 | 0% | ? | ? | -8% | 37%
Cn1c(=O)c(-c2ccc(F)cc2)nc2cnc(N3CCOCC3)nc21 | nt | nt | nt | -8% | 5%
O=c1[nH]c(NCCO)nnc1Cc1ccccc1 | 0% | 9% | 5 | -6% | -2%
CCOC(=O)C1(Cc2ccccc2)CCCN(Cc2ccccn2)C1 (stereo not given) | 0% | -1% | 5 | -12% | 13µM*
O=C(c1ccco1)N1CCC[C@@]2(CCN(c3ncccn3)C2)C1 | nt | nt | nt | -6% | -16%
CCCN(CC(=O)Nc1ccccc1C)C(=O)c1ccc(N2CCCC2)c([N+](=O)[O-])c1 | 0% | 1% | -5 | nt | nt
COc1ccccc1CCNC(=O)c1ccc(Br)s1 | 0% | ? | 1 | -10% | 0%
CC(c1ccc(F)cc1)n1c(-c2ccc3ccccc3n2)n[nH]c1=S (stereo not given) | 0% | 18% | 3 | 3.5µM* | 0.89µM*
CC(=O)Nc1ccc(NC(=O)CSc2nc3c([nH]c4ccccc43)c(=O)n2-c2ccccc2F)cc1 | 4% | 16µM* | -8 | -3% | -9%
CCN(CC)c1ccc(/C=N/NC(=O)c2ccco2)c(O)c1 | 0% | ? | -7 | 3.2µM* | 0.79µM*
Cc1cc(F)ccc1S(=O)(=O)N1CCCOC1CNC(=O)C(=O)NCCc1c[nH]c2ccccc12 (stereo not given) | 0% | 18µM* | 4 | -17% | 33%
Cc1cc(OCc2cc(C(=O)N(C)C(C)c3ccccn3)no2)cc(C)c1Cl (stereo not given) | -1% | ? | -98* | ? | ?
CC(C)CCOCC(O)CCC(=O)NNC(=S)Nc1ccccc1 (stereo not given) | 0% | ? | -2 | ? | 11µM*
O=C(c1cc2ccccc2cc1O)N1CCN(c2ccc([N+](=O)[O-])cc2)CC1 | 0% | -22% | -12 | nt | nt
CC1CC(=O)N(c2ccc(C(C)C)cc2)C(=O)C1 | -1% | 7% | -118* | -4% | 3%
Cc1cccc(N2CN(Cc3ccco3)CNC2=S)c1 | 0% | 37% | 3 | ? | 11µM*

Screens (PubChem BioAssay)
